In PubChem BioAssay (Tox21):
Unmarked numbers belong to inactive results. Records with an inconclusive call do not appear. Where a call stands in place of a potency, no number is given. The source made the active and inactive calls. Unless noted, the call rests on the fitted dose curve; in most records, active means well fitted curve in the direction sought with a large enough effect in the repeat runs; inconclusive means weak or mixed curves; inactive means no such curve, though single readings can be large; an effect the other way counts as inactive or inconclusive.

Legend:
[1] = molecular target: Luciferin 4-monooxygenase (Photinus pyralis) (UniProt P08659); experiment: qHTS assay to identify small molecule inhibitors of firefly luciferase (AID 1224835); further: nearly all actives have a fitted effect of over 25% in size; further: potency means the concentration at half of the fitted maximal effect
Sequence of Luciferin 4-monooxygenase (Photinus pyralis) (P08659 whole entry, looked up): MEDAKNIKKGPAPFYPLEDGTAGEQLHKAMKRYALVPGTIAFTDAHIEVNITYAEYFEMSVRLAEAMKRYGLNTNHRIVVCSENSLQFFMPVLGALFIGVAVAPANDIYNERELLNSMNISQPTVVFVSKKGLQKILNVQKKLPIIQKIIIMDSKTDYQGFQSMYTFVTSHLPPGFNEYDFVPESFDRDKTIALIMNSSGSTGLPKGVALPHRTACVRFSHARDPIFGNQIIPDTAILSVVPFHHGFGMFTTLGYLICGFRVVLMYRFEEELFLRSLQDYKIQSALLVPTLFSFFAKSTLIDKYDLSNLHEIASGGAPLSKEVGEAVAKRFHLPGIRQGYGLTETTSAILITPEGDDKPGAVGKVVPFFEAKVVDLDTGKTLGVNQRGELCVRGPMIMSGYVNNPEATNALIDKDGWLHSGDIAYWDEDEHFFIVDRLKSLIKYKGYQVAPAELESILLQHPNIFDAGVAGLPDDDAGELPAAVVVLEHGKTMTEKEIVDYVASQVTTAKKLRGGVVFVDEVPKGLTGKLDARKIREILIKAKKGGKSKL
How it was run: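 Quantitative HTS format; KM concentrations of both substrates. Purified P. pyralis FLuc activity quantified from luminescence images.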

[2] = qHTS assay to identify small molecule agonists of the constitutive androstane receptor (CAR) signaling pathway - cell viability counter screen (AID 1224836); further: nearly all actives have a fitted effect of over 45% in size
How it was run: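 Fluorescence from CellTiter-Fluor indicates live cells after 23 h exposure. The human hepatoma line expresses hCAR and a CYP2B6-2.2kb reporter. Incubation medium contains 0.75 uM PK11195 (final).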

[3] = qHTS assay to identify small molecule antagonists of the constitutive androstane receptor (CAR) signaling pathway - cell viability counter screen (AID 1224837); further: nearly all actives have a fitted effect of over 45% in size
How it was run: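 HepG2 cells stably expressing hCAR and a CYP2B6-2.2kb reporter were plated and pre-incubated 4 hr at 37 C/5% CO2, then given compounds at 15 concentrations plus 50 nM CITCO (final). After 23 hr, viability was read by CellTiter-Fluor fluorescence.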

[4] = molecular target: Nuclear receptor subfamily 1 group I member 3 (Homo sapiens) (UniProt Q14994); experiment: qHTS assay to identify small molecule antagonists of the constitutive androstane receptor (CAR) signaling pathway (AID 1224838); further: nearly all actives have a fitted effect of over 40% in size
Sequence of Nuclear receptor subfamily 1 group I member 3 (Homo sapiens) (Q14994 whole entry, looked up): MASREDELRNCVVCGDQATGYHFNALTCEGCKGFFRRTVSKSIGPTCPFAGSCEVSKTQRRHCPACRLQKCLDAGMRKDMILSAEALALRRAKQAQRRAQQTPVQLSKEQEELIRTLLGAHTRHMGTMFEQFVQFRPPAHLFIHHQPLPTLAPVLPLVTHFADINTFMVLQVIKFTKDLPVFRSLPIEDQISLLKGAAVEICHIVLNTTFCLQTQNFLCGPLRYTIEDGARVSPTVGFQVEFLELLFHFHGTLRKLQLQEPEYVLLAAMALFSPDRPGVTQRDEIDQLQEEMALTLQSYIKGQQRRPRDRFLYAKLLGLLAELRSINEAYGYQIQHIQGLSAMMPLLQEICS
How it was run: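 HepG2 cells stably co-transfected with hCAR and a CYP2B6-2.2kb luciferase reporter were seeded 4 h before compound addition at 15 concentrations. Cells were stimulated with 50 nM CITCO (final) for 24 h at 37 C; luciferase luminescence was then read.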

[5] = qHTS assay to identify small molecule antagonists of the estrogen related receptor signaling pathway with the pleiotropic PPARgamma coactivator (PGC) from Tox21 10K library - cell viability counter screen (AID 1224840; active means well fitted cell-killing curve with a large enough effect in the repeat runs, not every such curve was filed as active; further: nearly all actives have a fitted effect of over 40% in size)
How it was run: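 PGC/ERR cells were seeded at 2,000 cells/well and left 6 hours at 37 C/5% CO2 before pin-tool addition of compounds in DMSO. After 17.5 hours at 37 C, CellTiter-Fluor was added and fluorescence read 30 minutes later.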

[6] = molecular target: Thyrotropin receptor (Homo sapiens) (UniProt P16473); experiment: qHTS assay to identify small molecule agonists of the thyroid stimulating hormone receptor (TSHR) signaling pathway (AID 1224843; calls by dose curve; further: nearly all actives have a fitted effect of over 45% in size)
Sequence of Thyrotropin receptor (Homo sapiens) (P16473 whole entry, looked up): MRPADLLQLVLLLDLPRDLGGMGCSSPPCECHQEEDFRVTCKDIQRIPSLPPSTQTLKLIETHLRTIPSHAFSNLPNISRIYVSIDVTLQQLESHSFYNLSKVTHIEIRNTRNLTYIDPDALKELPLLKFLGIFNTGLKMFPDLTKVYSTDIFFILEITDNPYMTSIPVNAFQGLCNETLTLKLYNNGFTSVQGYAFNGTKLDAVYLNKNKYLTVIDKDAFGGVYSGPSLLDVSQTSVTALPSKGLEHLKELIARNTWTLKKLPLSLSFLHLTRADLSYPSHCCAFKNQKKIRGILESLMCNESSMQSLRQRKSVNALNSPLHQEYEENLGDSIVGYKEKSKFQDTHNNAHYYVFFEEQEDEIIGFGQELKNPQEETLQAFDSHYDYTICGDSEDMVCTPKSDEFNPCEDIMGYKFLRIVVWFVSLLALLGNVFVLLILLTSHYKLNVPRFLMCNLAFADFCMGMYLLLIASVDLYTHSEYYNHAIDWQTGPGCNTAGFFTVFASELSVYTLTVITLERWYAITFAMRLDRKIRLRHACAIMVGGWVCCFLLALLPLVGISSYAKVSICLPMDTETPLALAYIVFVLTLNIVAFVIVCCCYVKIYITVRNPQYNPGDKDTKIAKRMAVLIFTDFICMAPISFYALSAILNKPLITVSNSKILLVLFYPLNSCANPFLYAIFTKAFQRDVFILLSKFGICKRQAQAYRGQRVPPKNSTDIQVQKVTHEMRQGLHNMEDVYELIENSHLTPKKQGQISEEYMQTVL
How it was run: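 Cell line HEK293 with TSHR; density 800/well. Exposure 30 min RT. Readout HTRF cAMP (cAMP-d2/anti-cAMP-cryptate), 1 h RT before reading.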

[7] = qHTS assay to identify small molecule agonists of H2AX (AID 1224845; active means well fitted activation curve with a large enough effect in the signal ratio in the repeat runs, not every such curve was filed as active; the % refers to the signal ratio)
How it was run: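 Wild-type CHO-K1 cells plated overnight, then exposed 3 hr at 37C to compounds at 15 concentrations (0.76% DMSO). Lysed, then HTRF anti-pH2AX(S139)-cryptate/anti-H2AX-d2 detection after 24 hr at room temperature; emissions 665 and 620 nm.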

[8] = qHTS RealTime-Glo MT Cell Viability Assay in HepG2 cells - 24 hour (AID 1224867); further: nearly all actives have a fitted effect of over 50% in size
How it was run: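 HepG2 suspension premixed with RealTime-Glo reagents is plated at 600 cells per well and left 5 h at 37 C/5% CO2. Compounds in DMSO then go in, and bioluminescence reflecting viable cell number is recorded over 40 h.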

[9] = qHTS RealTime-Glo MT Cell Viability Assay in HEK293 cells - 32 hour (AID 1224868); further: top concentration of the series differs between compounds; nearly all actives have a fitted effect of over 50% in size
How it was run: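 Reads taken at 0, 8, 16, 24, 32 and 40 h from the same wells. HEK293 cells (600/well) carried RealTime-Glo reagents from seeding, with compound added after a 5 h settle at 37 C.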

[10] = A CellTox Green Cytotoxicity Assay to monitor cytotoxicity in HEK293 cells - 0 hour (AID 1224869); further: nearly all actives have a fitted effect of over 50% in size
How it was run: (§1)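 HEK293 cells premixed with CellTox Green dye were seeded at 600 cells/well and left 5 h at 37 C/5% CO2 before pin transfer of 23 nL compound in DMSO. Fluorescence from dye bound to dead-cell DNA was read during 40 h treatment.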

[11] = qHTS RealTime-Glo MT Cell Viability Assay in HepG2 cells - 40 hour (AID 1224870); further: nearly all actives have a fitted effect of over 50% in size
How it was run: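 HepG2 cells mixed with RealTime-Glo MT reagents (NanoLuc plus cell-permeant prosubstrate) were seeded at 600 cells/well, incubated 5 h at 37 C/5% CO2, then pinned with compounds in DMSO; nonlytic luminescence tracked viability during 40 h treatment.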

[12] = A CellTox Green Cytotoxicity Assay to monitor cytotoxicity in HEK293 cells - 40 hour (AID 1224871); further: nearly all actives have a fitted effect of over 45% in size
How it was run: as §1

[13] = qHTS assay to identify small molecule antagonists of the estrogen related receptor signaling pathway with the pleiotropic PPARgamma coactivator (PGC) from Tox21 10K library (AID 1224841; call rule not given here)
How it was run: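 PGC/ERR reporter cells were seeded at 2,000 cells/well and held 6 hours at 37 C/5% CO2 before pin-tool addition of compounds in DMSO. After 18 hours at 37 C, One-Glo was added and luminescence read after 30 minutes at room temperature.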

[14] = qHTS assay to identify small molecule agonists of the estrogen related receptor signaling pathway with the pleiotropic PPARgamma coactivator (PGC) from Tox21 10K library (AID 1224842); further: nearly all actives have a fitted effect of over 15% in size
How it was run: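 PGC/ERR reporter cells (NTP line) were seeded 2,000 per well, rested 6 h at 37 C/5% CO2, then pin-dosed with compounds in DMSO for 18 h at 37 C; luciferase read by One-Glo luminescence after 30 min at room temperature.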

[15] = qHTS assay to identify small molecule agonists of the hypoxia (HIF-1) signaling pathway - cell viability counter screen (AID 1224844; calls by dose curve; further: nearly all actives have a fitted effect of over 50% in size)
How it was run: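 HRE-bla ME-180 cells in medium with 0.5% dialyzed FBS were preincubated 5 hrs at 37C, exposed to compounds for 17 hrs, then viability was read as CellTiter-Glo luminescence after 30 min at room temperature, in the reporter wells.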

[16] = qHTS assay to identify small molecule agonists of the hypoxia (HIF-1) signaling pathway (AID 1224846; active means well fitted activation curve with a large enough effect in the signal ratio in the repeat runs, not every such curve was filed as active; the % refers to the signal ratio)
How it was run: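 HRE-bla ME-180 cells (beta-lactamase reporter under hypoxia response element) were plated at 2,000 cells/well in medium with 0.5% dialyzed FBS, rested 5 hrs, then given compounds in DMSO for 17 hrs at 37C, 5% CO2. Reporter induction was read with CCF4-AM FRET substrate.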

[17] = qHTS assay to identify small molecule agonists of H2AX - cell viability counter screen (AID 1224847; calls by dose curve; further: top concentration of the series differs between compounds; nearly all actives have a fitted effect of over 30% in size)
How it was run: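 Viability of CHO-K1 (wild type) cells after 3 hr compound exposure was measured by CellTiter-Glo luminescence.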

[18] = qHTS assay to identify small molecule antagonists of the estrogen related receptor (ERR) signaling pathway from Tox21 library (AID 1224848); further: nearly all actives have a fitted effect of over 50% in size
How it was run: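 Screening used an ERR reporter line supplied by NTP, exposed for 18 h at 37 C to library compounds delivered in DMSO. Signal was luciferase luminescence developed with ONE-Glo at room temperature for 30 min.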

[19] = qHTS assay to identify small molecule agonists of the estrogen related receptor (ERR) signaling pathway from Tox21 library (AID 1224849; calls by dose curve; further: nearly all actives have a fitted effect of over 15% in size); settings: ERR reporter cell line, ONE-Glo luciferase, 18 h; at 92.4 µM (top of the series) unless noted
How it was run: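 ERR reporter cell line (NTP) seeded, rested 6 h at 37 C/5% CO2, then pinned with Tox21 compounds in DMSO. After 18 h at 37 C, ONE-Glo luciferase luminescence was read following 30 min at room temperature.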

[20] = molecular target: Nuclear receptor subfamily 1 group I member 3 (Homo sapiens) (UniProt Q14994); experiment: qHTS assay to identify small molecule agonists of the constitutive androstane receptor (CAR) signaling pathway (AID 1224839);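 further: HepG2 cells stably carrying human CAR and a CYP2B6 luciferase reporter; nearly all actives have a fitted effect of over 15% in size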
How it was run: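 Stable hCAR/CYP2B6-2.2kb HepG2 line in DMEM with 10% FBS; compounds (15 concentrations) and 0.75 uM PK11195 final, 24 h at 37 C/5% CO2, then ONE-Glo luminescence after 30 min.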

Compound	Potency [1]	Potency [2]	Potency [3]	Potency [4]	Potency [5]	Potency [6]	Potency [7]	outcome [8]	Potency [9]	Potency [10]	Potency [11]	Potency [12]	Potency [13]	Potency [14]	Potency [15]	outcome [16]	Potency [17]	Potency [18]	activity change, positive = activation [19]	Potency [20]
Cc1c(Nc2ncccc2C(=O)O)cccc1C(F)(F)F	17.4 µM (active)	inactive	inactive	inactive	inactive	inactive	inactive	inactive	inactive	inactive	inactive	inactive	–	–	–	–	–	–	–	–
CCC(C)C1N=C(C)C(C)S1 (stereo unspecified)	inactive	inactive	inactive	–	inactive	inactive	inactive	inactive	inactive	inactive	inactive	–	inactive	inactive	inactive	inactive	inactive	inactive	-2.96%	–
O=C(O)CCc1nc2ccccc2[nH]1	inactive	inactive	inactive	inactive	inactive	–	inactive	–	–	inactive	inactive	inactive	–	–	inactive	–	inactive	–	–	–
CC(CCl)OC(C)CCl (stereo unspecified)	inactive	inactive	–	inactive	inactive	inactive	inactive	inactive	inactive	inactive	inactive	inactive	–	–	inactive	inactive	–	–	–	inactive
CCN(CC)CC(=O)OCC(=O)[C@@]1(O)CC[C@H]2[C@@H]3CCC4=CC(=O)CC[C@]4(C)[C@H]3[C@@H](O)C[C@@]21C	inactive	inactive	–	inactive	inactive	inactive	inactive	inactive	inactive	inactive	inactive	inactive	–	–	inactive	–	inactive	–	–	inactive
CC1(C)CC(=O)CC(C)(C)N1	inactive	inactive	inactive	–	inactive	inactive	inactive	inactive	inactive	inactive	inactive	inactive	–	–	–	inactive	inactive	–	–	–
